We go through 61 compounds from PubChem BioAssay AID588591 (National Center for Advancing Translational Sciences (NCATS), 2011).

Several values for one entry are separate records, joined by “and”; a condition that tells them apart may be missing. Equal entries are not always repeated. Hit rate of the full screen: of about 390,000 compounds, about 4,700 (1.2%) were called active. A call without a number means that no potency is given here. Not shown: some 4% with an inconclusive outcome. Calls follow the shape of the dose curve; as a rule, active = well fitted inhibition curve with a large enough effect; inconclusive = small, poorly fitted or top-dose-only effect, or another doubt; inactive = no such curve, though single readings can be large or run the other way. Only a selection was taken, and actives are over-represented in it overall.
Potency is read from the fitted curve at half-maximal effect.

The target in this experiment is DNA polymerase eta (Homo sapiens) (UniProt Q9Y253). Kind of experiment: qHTS for Inhibitors of Polymerase Eta. Particulars: recombinant Pol eta, fluorescent DNA replication assay; series mostly up to 114 µM. Summed up: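 Pol eta at 10 nM preincubated with compounds 15 min at room temperature; reaction started with fluorescent substrate (50 nM final) and read kinetically at 0 and 10 min.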
Sequence of DNA polymerase eta (Homo sapiens) (Q9Y253 whole entry, looked up): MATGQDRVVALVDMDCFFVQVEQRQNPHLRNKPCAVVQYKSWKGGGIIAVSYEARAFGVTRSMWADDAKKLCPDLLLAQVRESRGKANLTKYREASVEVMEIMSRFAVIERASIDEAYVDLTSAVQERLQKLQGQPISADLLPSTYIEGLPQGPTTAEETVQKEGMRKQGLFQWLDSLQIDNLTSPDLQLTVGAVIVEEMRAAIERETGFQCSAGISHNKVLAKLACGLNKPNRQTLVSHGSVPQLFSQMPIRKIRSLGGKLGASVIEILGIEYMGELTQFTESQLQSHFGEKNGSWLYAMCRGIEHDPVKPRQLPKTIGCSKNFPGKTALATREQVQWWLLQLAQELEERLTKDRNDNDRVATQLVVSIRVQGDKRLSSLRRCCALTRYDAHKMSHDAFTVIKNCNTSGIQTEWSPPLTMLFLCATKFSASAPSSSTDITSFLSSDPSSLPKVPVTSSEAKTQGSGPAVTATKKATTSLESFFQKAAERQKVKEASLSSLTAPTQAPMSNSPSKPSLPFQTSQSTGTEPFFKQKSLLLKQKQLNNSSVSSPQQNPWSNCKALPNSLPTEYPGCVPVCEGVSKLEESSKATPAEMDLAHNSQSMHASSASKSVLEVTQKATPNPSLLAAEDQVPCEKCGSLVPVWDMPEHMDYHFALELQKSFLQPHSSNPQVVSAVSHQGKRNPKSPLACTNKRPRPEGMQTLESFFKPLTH
Consider `COc1ccc(OC)c2sc(N3CCN(C(=O)C4COc5ccccc5O4)CC3)nc12` (stereo unspecified), for which the Potency entry is “inactive”.
For `CCOc1ccc(C(=O)N2CCN(CCc3ccccn3)CC2)cc1`, the Potency result is “inactive”.
For the compound `Cc1ccccc1NC(=O)Cn1c(=O)n(CC2CCC(C(=O)NCCc3ccccc3)CC2)c(=O)c2ccccc21` (stereo unspecified), the Potency result was “inactive”.
On to `C#CCOCCOCCOCCNc1nc(N2CCN(C(=O)CCCCCCCCCCNC(=O)[C@H](CCCCN)n3cc(C)nn3)CC2)nc(N2CCN(C(=O)CCCCCCCCCCNC(=O)[C@H](CO)n3cc(CCCSC)nn3)CC2)n1`, for which the Potency was 89.1 µM (active).
`CCCc1cc(=O)[nH]c(SCC(=O)Nc2ccc(C(=O)Nc3ccccc3OC)cc2)n1`: the Potency result was “inactive”.
The value for `O=C(Nc1ccc(F)cc1)c1cccnc1N1CCOCC1` was “inactive”; that for `O=C(CN1C(=O)c2cccc3cccc1c23)Nc1ccccc1` was 50.1 µM (active); that for `Cc1c(OC(C)C(=O)N[C@@H](Cc2ccccc2)C(=O)O)ccc2c3c(c(=O)oc12)CCCC3` (stereo partly specified) was “inactive”.
For the compound `COc1ccc(S(=O)(=O)NC(C)c2ccccc2)cc1C(=O)N1CCCCC1` (stereo unspecified), the Potency entry was “inactive”.
With `CCN(CCCNC(=O)c1cc2c(=O)n(CC)c3ccccc3c2s1)Cc1ccccc1`, the Potency entry was “inactive”.
For the compound `COc1ccc(-c2c(C)c3ccc(O)c(CN4CCN(C)CC4)c3oc2=O)cc1OC`, the Potency entry is “inactive”.
As for `COc1ccc(Br)cc1CNC(=O)c1cc(=O)[nH]c2ccc(S(=O)(=O)N3CCCC3)cc12`, the Potency result was “inactive”.
As to `CCOc1ccc(S(=O)(=O)N(CC(=O)NCCSCc2ccc(C)cc2)c2ccccc2)cc1`, the Potency entry is “inactive”.
The value for `Cc1cc(Cl)ccc1OCC(=O)N(Cc1ccc(N(C)C)cc1)C1CCS(=O)(=O)C1` (stereo unspecified) was “inactive”; that for `CCOc1ccccc1C1NC(=O)NC(C)=C1C(=O)OCc1ccco1` (stereo unspecified) was “inactive”; that for `O=C(O)c1cccc2c1C(=O)N(C1CCCCC1)C2` was 31.6 µM (active).
`CCCCNC(=O)c1cc(-c2ccc(Cl)c(Cl)c2)on1`: the Potency entry was “inactive”.
For the compound `COc1ccc(Cc2nnc(NC(=O)Cc3cccs3)s2)cc1`, the Potency was 1 µM (active).
In the case of `CCCCCn1c(CCCNC(=O)c2ccccc2OC)nc2ccccc21`, the Potency entry is “inactive”.
The entry for `O=C(c1cnn(-c2ccc(F)cc2)c1-n1cccc1)N1CCN(c2ccc(F)cc2)CC1` is “inactive”.
The value for `Cc1ccccc1NC(=O)CN1C(=O)N/C(=C\c2cccn2-c2cccc(C(=O)O)c2)C1=O` was 3.16 µM (active).
The entry for `COc1ccc(NC(=O)CSC2=Nc3ccccc3C3=NC(CC(=O)NCc4ccccc4OC)C(=O)N23)cc1Cl` (stereo unspecified) is “inactive”.
On to `Cc1ccc(CNC(=O)CSC2=Nc3ccccc3C3=NC(C)C(=O)N23)cc1` (stereo unspecified), for which the Potency result is “inactive”.
As to `Cc1cccc(NC(=O)CSCC(=O)Nc2nnc(C3CC3)s2)c1`, the Potency result was “inactive”.
On to `COc1ccccc1NC(=O)Cn1cnc2ccc(S(=O)(=O)N3CCC(C)CC3)cc2c1=O`, for which the Potency entry was “inactive”.
Take `COc1ccc(OC)c(CCNC(=O)CCCn2c(=O)c3cccn3c3cccnc32)c1`: the Potency entry was “inactive”.
`CCN(CC(=O)NCc1cccs1)C(=O)c1cccc(S(=O)(=O)Nc2ccccc2OC)c1`: the Potency result is “inactive”.
`CC(C)CCNC(=O)CSc1nc2ccccc2nc1Cc1ccc(Cl)cc1`: the Potency result is “inactive”.
With `COc1ccccc1CNC(=O)c1ccc(NC(=O)N2CC(C)Sc3ccccc32)cc1` (stereo unspecified), the Potency result is “inactive”.
As for `O=C(Nc1nnc(S(=O)(=O)N2CCCCCC2)s1)c1cccc(Br)c1`, the Potency entry was “inactive”.
For the compound `Cc1ccc(CNC(=O)C2CCN(S(=O)(=O)c3ccc4nc5c(c(C(=O)O)c4c3)CC(C)CC5)CC2)cc1` (stereo unspecified), the Potency result was “inactive”.
Turning to `O=C(c1ccccc1)c1ccc(OC(=O)N2CCCC2)cc1`, the Potency entry was “inactive”.
`COc1cc(C)ccc1OCCSc1nc2ccc(NC(=O)c3ccc(C)cc3)cc2s1`: the Potency result was “inactive”.
Take `O=c1cc(-c2ccccc2)[nH]c2nc(Cl)ccc12`: the Potency entry was “inactive”.
Turning to `Cc1ccc(C(=O)N/N=C/c2sc(=O)n(Cc3cccc(C(=O)O)c3)c2Cl)cc1`, the Potency result is “inactive”.
Turning to `Cc1ccccc1CSc1nnc(-c2ccccc2)c(=O)[nH]1`, the Potency result was “inactive”.
Consider `O=C(Nc1ccc2cn[nH]c2c1)c1ccc(S(=O)(=O)N2CCOCC2)cc1`, for which the Potency entry was “inactive”.
On to `Cc1cc2ccccc2n1CCNC(=O)c1ccc(F)cc1`, for which the Potency result is “inactive”.
As to `Cc1cc(N2C(=O)c3ccc(C(=O)NCc4ccccc4)cc3C2=O)no1`, the Potency result is “inactive”.
In the case of `CCOC(=O)C1Nc2ccc(C(F)(F)F)cc2C2C=CCC12` (stereo unspecified), the Potency is 79.4 µM (active).
The entry for `COc1ccc(CNC(=O)c2cc3c(s2)-c2ccccc2OC3)cc1` is “inactive”.
Consider `COC(=O)c1sccc1S(=O)(=O)N(CC(=O)Nc1ccc(C)c(F)c1)c1ccc(C)c(C)c1`, for which the Potency entry was “inactive”.
The value for `CC(=O)N1CCc2cc(S(=O)(=O)NC(Cc3ccccc3)C(=O)NCc3ccc(C)cc3)ccc21` (stereo unspecified) was “inactive”; that for `COc1ccc(N2CCN(C3CCCCC3NS(=O)(=O)c3ccccc3)CC2)cc1` (stereo unspecified) was “inactive”.
The figure for `CC(C)c1ccc2c(c1)c(SC(C)(C)C)c(CC(C)(C)C(=O)O)n2Cc1ccc(Cl)cc1` is 35.5 µM (active) and 25.1 µM (active); for `O=C(O)C1=C[C@H](c2cccs2)C[C@H](OCCCCO)O1` it is “inactive”.
Turning to `COc1ccccc1N1CCN(CCCNC(=O)c2cnn(-c3ccccc3Cl)c2C2CCN(C(=O)OC(C)(C)C)CC2)CC1`, the Potency entry is “inactive”.
Consider `O=C1COc2c1ccc(O)c2O`, for which the Potency is 22.4 µM (active).
Regarding `CCOc1ccc(NC(=O)c2ccc(NC(=O)COC(=O)c3ccc(NC(=O)CC#N)cc3)cc2)cc1`, the Potency was 1.26 µM (active).
The entry for `O=C(O)c1ccc2c(=O)n3c(nc2c1)/C(=C/c1ccc(OC(F)F)cc1OC(F)F)CC3` is “inactive”; for `O=C(N/N=C/c1cccc([N+](=O)[O-])c1)C1CC(=O)N(c2ccc(Br)cc2)C1` (stereo unspecified) it is “inactive”.
As for `O=C(O)c1ccc(NS(=O)(=O)c2ccc3c(c2)C(=O)c2cc(S(=O)(=O)Nc4ccc(C(=O)O)cc4)ccc2-3)cc1`, the Potency was 39.8 µM (active).
The value for `COCCCNc1nc2c(-c3cccc(C(F)(F)F)c3)nnn2c2ccccc12` was “inactive”; that for `Cc1cccc(OCCCC(=O)Nc2sc3c(c2C(N)=O)CCC(C)C3)c1` (stereo unspecified) was “inactive”; that for `Cn1c(=O)c2ccccc2n(CC(=O)Nc2ccc3c(c2)OCCO3)c1=O` was “inactive”.
Consider `CCOC(=O)c1ccc(NC(=O)CCn2cnnn2)cc1`, for which the Potency result was “inactive”.
On to `CC(C)(C)CC(=O)Nc1nnc(SCC(=O)NCc2cccs2)s1`, for which the Potency entry was “inactive”.
For the compound `COc1ccc(Nc2ncc3c(n2)CCN(C(=O)OC(C)(C)C)C3)cc1`, the Potency entry is “inactive”.
On to `CCOc1ccc(C(=O)Nc2ccc3nc4c(c(Nc5ccccc5OC)c3c2)CCCC4)cc1`, for which the Potency result was “inactive”.
Turning to `CCOc1ccc(NC(=O)C(C)N2C(=O)c3ccccc3C2=O)cc1` (stereo unspecified), the Potency result is “inactive”.
Consider `O=C(O)CCc1cccnc1`, for which the Potency entry was “inactive”.
